This is an account of results in PubChem BioAssay (NCATS).

Molecules are shown by their SMILES. Results filed as inconclusive are left out. Activity calls are given as the source filed them. The call rests on the fitted dose curve; in most records, active means well fitted inhibition curve with a large enough effect; inconclusive means small, poorly fitted or top-dose-only effect; inactive means flat fitted curve, though single readings scatter.

What all share (experiment): qHTS profiling for inhibitors of Plasmodium falciparum proliferation (AID 504749); further: nearly all actives have a fitted effect of over 60% in size
Conditions in all cases: P. falciparum in erythrocytes, SYBR Green DNA, 72 h; series mostly up to 28.7 µM
(In general: qHTS replaces the single test concentration by a dilution series.)

For one assay, the system named is CP297. The method, boiled down:
(§1)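 Each compound contacts P. falciparum-infected red blood cells for 72 h at 37 C; lysis buffer (Tris, EDTA, saponin, Triton X, SYBR Green I) is added and fluorescence measured next morning; values normalized to controls.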

Another assay relates to CP305. The method, boiled down:
as §1

In another assay the test system is CP315. In short, it runs like this: as §1
For the next assay, the system named is CP325. In short, it runs like this: as §1
In the next assay the test system is CP329. The method, boiled down:
as §1

The subject of a further assay is CP335. The method, boiled down: as §1
In a further assay the test system is DFO2036. The method, boiled down:
as §1

The next assay relates to DIV14. In short, it runs like this:
as §1

In the next assay the test system is DIV17. The method, boiled down:
as §1

Another assay concerns DIV30. The method, boiled down: as §1
Another assay has as its system Dd2. In short, it runs like this:
as §1

The next assay deals with ECU. In short, it runs like this: as §1
A further assay concerns FAB9. In short, it runs like this:
as §1

In another assay the test system is GB4. In short, it runs like this:
as §1

The next assay relates to HB3. The method, boiled down:
as §1

Another assay has as its system JCK. In short, it runs like this:
as §1

In the next assay the test system is N140. The method, boiled down: as §1
The test system of a further assay is P93_24. In short, it runs like this:
as §1

In the next assay the test system is ICS. In short, it runs like this: as §1
Another assay has as its system P94_40. In short, it runs like this: as §1
Potency means the concentration at half of the fitted maximal effect.

Turning to `C[C@@](Cc1ccc(O)c(O)c1)(NN)C(=O)O`, the Potency result in the assay on CP297, with CP305, in the assay on CP315, in the assay with CP325, in the assay with CP329 and in the assay on CP335 was “inactive” in each case. For the same compound, the Potency entry with DFO2036, in the assay with DIV14, with DIV17, with DIV30, in the assay with Dd2 and in the assay with ECU was “inactive” throughout. Further, the Potency entry in the assay on FAB9, in the assay with GB4, with HB3, with JCK, with N140 and in the assay with P93_24 was “inactive” each time.

Take `c1ccc2c(c1)Sc1ccccc1N2CCN1CCCC1`: the Potency is 12 µM (active) with CP297; 15.1 µM (active) with CP305; 12 µM (active) with CP315; 15.1 µM (active) in the assay on CP325; 15.1 µM (active) in the assay on CP329; 9.53 µM (active) in the assay with CP335. Moreover, the Potency with DFO2036 was 10 µM (active); in the assay on DIV14, 6.01 µM (active); with DIV17, 6.75 µM (active); in the assay on DIV30, 12 µM (active); in the assay on Dd2, 5.62 µM (active); in the assay on ECU it was 10 µM (active). For the same compound, the Potency with GB4 was 7.57 µM (active); with ICS, 3.98 µM (active); with N140, 7.94 µM (active); in the assay with P93_24 it was 7.08 µM (active); in the assay with P94_40, 7.94 µM (active). Moreover, the Potency entry with FAB9 and with JCK was “inactive” throughout.

Regarding `CC/C=C\C/C=C\C/C=C\C/C=C\C/C=C\C/C=C\CCC(=O)O`, the Potency result in the assay with CP297, in the assay with CP305, with CP315, with CP325, with CP329 and in the assay with CP335 was “inactive” each time. Further, the Potency entry with DFO2036, in the assay with DIV14, with DIV17, in the assay on DIV30, in the assay with Dd2 and in the assay on FAB9 was “inactive” throughout. Besides, the Potency entry with GB4, in the assay with HB3, with JCK, with N140, with P93_24 and with P94_40 was “inactive” in each case. In addition, the Potency with ICS was 12.6 µM (active).

On to `CC(C)[C@H](N)C(=O)OCC(CO)OCn1cnc2c(=O)[nH]c(N)nc21` (stereo partly specified), for which the Potency result in the assay on CP297, with CP305, in the assay with CP315, in the assay with CP325, with CP329 and in the assay with CP335 was “inactive” throughout. In addition, the Potency entry with DFO2036, in the assay with DIV14, with DIV17, with DIV30, in the assay on Dd2 and in the assay on ECU was “inactive” throughout. Also, the Potency result in the assay on FAB9, in the assay with GB4, with HB3, in the assay with ICS, with JCK and in the assay with N140 was “inactive” each time. Further, the Potency result with P93_24 and in the assay on P94_40 was “inactive” in each case.

Consider `CC1=CC(=C(c2ccc(N)cc2)c2ccc(N)cc2)C=CC1=N`, for which the Potency with CP297 was 4.78 µM (active); in the assay with CP305, 4.26 µM (active); with CP315, 4.78 µM (active); in the assay on CP325, 6.01 µM (active); with CP329, 4.78 µM (active); with CP335, 2.13 µM (active). The Potency in the assay with DFO2036 was 2.82 µM (active); with DIV14, 1.07 µM (active); in the assay on DIV17, 1.35 µM (active); in the assay with DIV30 it was 5.36 µM (active); with Dd2, 2.82 µM (active); in the assay on ECU it was 2.24 µM (active). For the same compound, the Potency with FAB9 is 11.2 µM (active); in the assay with GB4, 0.536 µM (active); in the assay on HB3 it was 8.91 µM (active); with ICS it was 1.26 µM (active); in the assay on N140, 2.24 µM (active); with P93_24, 2.51 µM (active). Besides, the Potency in the assay with P94_40 is 1.41 µM (active).

For the compound `CCC(Cc1c(I)cc(I)c(O)c1I)C(=O)O` (stereo unspecified), the Potency entry in the assay on CP297, with CP305, in the assay on CP315, in the assay with CP325, with CP329 and in the assay with CP335 was “inactive” throughout. Besides, the Potency entry with DFO2036, in the assay with DIV14, with DIV17, in the assay with DIV30, in the assay with Dd2 and in the assay with ECU was “inactive” in each case. Also, the Potency result with FAB9, in the assay on GB4, in the assay with HB3, in the assay on ICS, in the assay with JCK and in the assay on N140 was “inactive” throughout. Moreover, the Potency entry in the assay with P93_24 and in the assay on P94_40 was “inactive” each time.

Turning to `O=C1c2ccccc2C(=O)C1c1ccc(Cl)cc1`, the Potency entry with CP297, in the assay on CP305, in the assay on CP315, in the assay with CP325, in the assay with CP329 and with CP335 was “inactive” each time. Besides, the Potency result in the assay on DFO2036, in the assay with DIV14, in the assay with DIV17, in the assay with DIV30, with Dd2 and with FAB9 was “inactive” each time. The Potency entry with GB4, in the assay with HB3, with JCK, in the assay with N140, in the assay on P93_24 and in the assay on P94_40 was “inactive” throughout.

Consider `CC(=O)Nc1ccc(OC(C)=O)cc1`, for which the Potency entry in the assay with CP297, in the assay on CP305, in the assay with CP315, with CP325, with CP329 and in the assay on CP335 was “inactive” throughout. The Potency entry with DFO2036, in the assay with DIV14, with DIV17, in the assay on DIV30, in the assay on Dd2 and with ECU was “inactive” throughout. Besides, the Potency entry with FAB9, with GB4, with HB3, with ICS, in the assay on JCK and with N140 was “inactive” throughout. Further, the Potency entry in the assay on P93_24 and in the assay with P94_40 was “inactive” each time.

As for `FC(F)OC(Cl)C(F)(F)F` (stereo unspecified), the Potency entry with CP297, in the assay on CP305, in the assay on CP315, in the assay with CP325, in the assay on CP329 and in the assay with CP335 was “inactive” in each case. The Potency result in the assay with DFO2036, in the assay with DIV14, in the assay on DIV30, with Dd2, in the assay on ECU and in the assay on FAB9 was “inactive” in each case. For the same compound, the Potency entry in the assay with GB4, in the assay on HB3, with ICS, in the assay on JCK, with N140 and with P93_24 was “inactive” in each case. The Potency result in the assay with P94_40 was “inactive”.

`CCCc1ccc(C(=O)O)cc1`: the Potency entry in the assay with CP297, with CP305, in the assay with CP315, in the assay on CP325, in the assay with CP329 and in the assay on CP335 was “inactive” in each case. Also, the Potency entry in the assay with DFO2036, in the assay with DIV14, in the assay with DIV17, in the assay on DIV30, with Dd2 and in the assay on ECU was “inactive” in each case. Also, the Potency entry in the assay on FAB9, with GB4, in the assay on HB3, in the assay with ICS, with JCK and in the assay with N140 was “inactive” throughout. The Potency entry in the assay on P93_24 and with P94_40 was “inactive” throughout.

In the case of `Cc1cc2nc3c(=O)[nH]c(=O)nc-3n(C[C@H](O)[C@H](O)[C@H](O)COP(=O)(O)OP(=O)(O)OC[C@H]3O[C@@H](n4cnc5c(N)ncnc54)[C@H](O)[C@@H]3O)c2cc1C`, the Potency entry in the assay on CP297, with CP305, in the assay on CP315, in the assay on CP325, with CP329 and in the assay on CP335 was “inactive” each time. In addition, the Potency result with DFO2036, in the assay on DIV14, in the assay on DIV17, with Dd2, with ECU and with FAB9 was “inactive” throughout. Moreover, the Potency result in the assay with GB4, with HB3, in the assay on ICS, in the assay with JCK, in the assay with N140 and in the assay on P93_24 was “inactive” each time. The Potency result in the assay on P94_40 was “inactive”.

Regarding `FCOC(C(F)(F)F)C(F)(F)F`, the Potency entry with CP297, with CP305, in the assay on CP315, in the assay with CP325, in the assay on CP329 and in the assay with CP335 was “inactive” each time. Also, the Potency entry in the assay with DFO2036, in the assay with DIV14, with DIV17, in the assay on DIV30, in the assay with Dd2 and with ECU was “inactive” each time. The Potency result with FAB9, with GB4, with HB3, in the assay on ICS, in the assay on JCK and with N140 was “inactive” each time. Also, the Potency result in the assay on P93_24 and in the assay on P94_40 was “inactive” throughout.

For the compound `CC(C)(CO)[C@@H](O)C(=O)NCCC(=O)NCCSSCCNC(=O)CCNC(=O)[C@H](O)C(C)(C)CO`, the Potency entry with CP297, in the assay with CP305, in the assay with CP315, in the assay on CP325, with CP329 and in the assay with CP335 was “inactive” each time. The Potency result in the assay on DFO2036, in the assay on DIV14, with DIV17, in the assay on DIV30, in the assay with Dd2 and in the assay with ECU was “inactive” in each case. Moreover, the Potency result in the assay with FAB9, with GB4, in the assay on HB3, with ICS, with JCK and with N140 was “inactive” throughout. Further, the Potency result in the assay with P93_24 and in the assay on P94_40 was “inactive” each time.
